Compounds with a hit are over-represented: about 0.37% of the library has one in this group of screens.
MBNL1 CUG block = blocks human MBNL1 binding to CUG repeat RNA; Q9NR56; hit rate 0.036% among 280,000; Potency, µM (doses to about 57.5 µM), for the others: top-dose activity change, negative = inhibition, hits mostly inhibitors; AID 2675; TR-FRET MBNL1-His/biotin-(CUG)12 binding, 665/545 ratio; active means well fitted inhibition curve with a large enough effect in the signal ratio, with a control signal flat, not every such curve was filed as active; inconclusive means small, poorly fitted or top-dose-only effect, or effect the other way, or a change in a side signal; inactive means no such curve, though single readings can be large or run the other way; the % refers to the signal ratio; further: potency means the concentration at half of the fitted maximal effect; on the % scale 0 is the no-effect control and ±100 the full control effect
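Inhibition of protein-RNA binding appears as loss of TR-FRET between terbium anti-His antibody on MBNL1-His and streptavidin-XL665 on biotin-(CUG)12. Activity is normalized to buffer-only and uninhibited-complex controls.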
CBFb-RUNX1 inh = blocks binding between human CBF-beta and RUNX1 | Q01196+Q13951 | AlphaScreen CBFb-His/RUNX1-biotin binding, biochemical | Potency, µM (highest dose often 59.8 µM), for inactives: top-dose activity, negative = inhibition, hits mostly inhibitors | 230,000 tested, under 10 active | AID 1477; further: % of control where 0% means no effect
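Compounds were screened at multiple concentrations against a preformed CBF-beta(His)/RUNX1(biotin) complex (30 nM of each) for 15 min at room temperature, followed by 90 min with nickel and streptavidin beads and AlphaScreen reading.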
Vif-A3F inh = blocks the Vif interaction with APOBEC3F; HeLa A3F-eYFP + Vif (tagged APOBEC3F with the HIV-1 protein that degrades it), YFP fluorescence increase; Potency, µM (doses to about 46.1 µM), for the others: top-dose activity, negative = active; hit rate 0.2% among 390,000; AID 602313; further: potency means the concentration at half of the fitted maximal effect; % of control where 0% means no effect; nearly all actives have a fitted effect of over 65% in size
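HeLa cells stably expressing Vif plus C-terminally eYFP-tagged A3F were seeded, incubated overnight at 37 deg C, dosed with compound, incubated overnight again at 37 deg C. Yellow fluorescence (Ex 488/Em 500-530) reported blocked Vif-mediated A3F-eYFP degradation.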
Epigenetic reg = derepresses silenced GFP reporter in murine cells. hit rate 0.2% among 280,000. Potency, µM (doses to about 53.9 µM), for inactives: at the top dose GFP activation, most hits filed as activators. murine LDR cells, GFP reporter derepression, 30 h; further: potency means the concentration at half of the fitted maximal effect; % of control where 0% means no effect; nearly all actives have a fitted effect of over 60% in size
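In this reporter-derepression format, murine cells bearing a silenced integrated CMV-GFP locus incubate with test compound (30 h, 37 C), then are washed and imaged; fluorescent objects of 20–120 um count as induced cells.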
Vif-APOBEC3G blk = inhibitors of Vif-APOBEC3G interaction. Q9HC16. HeLa A3G-eYFP + Vif (tagged APOBEC3G with the HIV-1 protein that degrades it), YFP fluorescence, overnight. Potency, µM (doses to about 46.1 µM), for inactives: top-dose activity, negative = active, actives largely listed as inhibitors. hit rate 0.076% among 410,000; further: potency means the concentration at half of the fitted maximal effect; on the % scale 0 is the no-effect control and ±100 the full control effect; nearly all actives have a fitted effect of over 60% in size
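Read-out is eYFP fluorescence (Ex 488/Em 500-530) from Vif-expressing HeLa A3G-eYFP cells; more signal means A3G escaped Vif-mediated degradation. Cells plated overnight, compound pinned in, incubated overnight at 37 deg C.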
PTAP TSG101 blk = blocks PTAP/TSG101 interaction to inhibit HIV-1 budding | Q99816 | Fluorescence polarization, FITC-PTAP peptide / Tsg101 binding | Potency, µM (highest dose often 115 µM), for inactives: at the highest dose activity change, negative = inhibition, most hits filed as inhibitors | 340,000 tested, under 10 active; active means well fitted inhibition curve with a large enough effect in the main read-out, with a control signal flat, not every such curve was filed as active; inconclusive means small, poorly fitted or top-dose-only effect, or effect the other way, or a change in a side signal; inactive means no such curve, though single readings can be large or run the other way; further: potency means the concentration at half of the fitted maximal effect; % of control where 0% means no effect
Target sequence (Q99816 whole entry, looked up): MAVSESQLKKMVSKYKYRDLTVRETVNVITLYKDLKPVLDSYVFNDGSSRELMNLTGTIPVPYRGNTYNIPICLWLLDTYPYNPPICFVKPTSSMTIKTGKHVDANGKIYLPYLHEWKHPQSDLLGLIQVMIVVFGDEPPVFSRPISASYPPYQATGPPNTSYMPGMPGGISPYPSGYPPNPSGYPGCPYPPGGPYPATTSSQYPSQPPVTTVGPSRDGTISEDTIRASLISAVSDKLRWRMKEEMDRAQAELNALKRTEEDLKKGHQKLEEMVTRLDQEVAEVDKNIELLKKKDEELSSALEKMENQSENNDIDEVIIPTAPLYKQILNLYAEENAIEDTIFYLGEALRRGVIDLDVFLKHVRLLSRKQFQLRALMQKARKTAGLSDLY
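Fluorescence polarization binding of Tsg101 binding domain (10 uM final) to FITC-labeled PTAP peptide (50 nM final) in HEPES pH 7.5 buffer with NaCl, Tween 20, EDTA, TCEP. Compounds added before peptide; binding 20 min at RT.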
MBNL1-CUG FRET = blocks human MBNL1 binding to CUG repeat RNA, TR-FRET validation; AID 493199; hit rate 50% among 140; TR-FRET MBNL1-His / biotin-(CUG)12 binding, 60 min; Potency, µM (top dose mostly 57.6 µM), without a hit: at the highest dose activity change, negative = inhibition, usual class: inhibitors; shares compounds with MBNL1 CUG block
MBNL1 AlphaScrn = blocks MBNL1 binding to (CUG)12 RNA in AlphaScreen; Potency, µM (series often up to 57.7 µM), for the others: at the highest dose activity, negative = inhibition, usual class: inhibitors; AID 493205; AlphaScreen MBNL1-His / biotin-(CUG)12 binding; shares compounds with MBNL1 CUG block; hit rate 30% among 140
Menin-MLL HTRF = hit in HTRF counterscreen for MBNL1-poly(CUG) binding inhibitors; shares compounds with MBNL1 CUG block; His-Menin/biotin-MLL peptide TR-FRET counterscreen; Potency, µM (titrated, usually from 57.6 µM), for the others: top-dose activity, negative = inhibition, usual class: inhibitors; hit rate 20% among 120
The depositor's hits bear a star; ? = inconclusive; . = not tested or not shown; [ ] = remark or other dose. Unless noted, the call rests on the fitted dose curve; in most records, active means well fitted curve in the direction sought with a large enough effect; inconclusive means small, poorly fitted or top-dose-only effect, or another doubt; inactive means no such curve, though single readings can be large; an effect the other way counts as inactive or inconclusive.

SMILES | MBNL1 CUG block | CBFb-RUNX1 inh | Vif-A3F inh | Epigenetic reg | Vif-APOBEC3G blk | PTAP TSG101 blk | MBNL1-CUG FRET | MBNL1 AlphaScrn | Menin-MLL HTRF
Cc1ccc(/C=c2/sc3n(c2=O)CCCN=3)o1 | 35.3% | -20.7% | 0.3% | -0.8% | -2.4% | 0.7% | ? | -12.9% | 34.6%
O=C(/C=C/c1cccs1)Nc1scc(-c2ccccc2)c1C(=O)O | . | -9.5% | 4.5% | 0.3% | -3.5% | -1.0% | 20.6µM* | 13µM* | 9.7%
Cn1nccc1NC(=O)Nc1cccc(Cl)c1 | 31.6µM* | 9.2% | -3.7% | -1.1% | 4.2% | -1.3% | ? | ? | 32.6µM*
COc1ccc(N2CCN(S(=O)(=O)c3ccc(-c4cc(C(F)(F)F)on4)s3)CC2)cc1 | . | . | -0.4% | -3.0% | -0.4% | . | . | . | .
C1=Cc2ccccc2/C1=C\c1cccc(/C=C2\C=Cc3ccccc32)c1 | . | . | . | . | -23.8% | . | . | . | .
O=C(Nc1cc(C(=O)Nc2ccc(S(=O)(=O)O)cc2S(=O)(=O)O)cc(C(=O)Nc2ccc(S(=O)(=O)O)cc2S(=O)(=O)O)c1)Nc1cc(C(=O)Nc2ccc(S(=O)(=O)O)cc2S(=O)(=O)O)cc(C(=O)Nc2ccc(S(=O)(=O)O)cc2S(=O)(=O)O)c1 | . | 1.3% | . | -1.2% | 4.4% | . | 20µM* | 28.2µM* | .
Cc1sc2ccccc2[n+]1CCc1ccccc1 | . | . | . | . | -0.6% | . | . | . | .
O=c1cc(O)c2c([nH]1)CCC2 | . | . | . | . | -2.1% | . | . | . | .
Cc1cc(N(C)C)cc(C)c1/C=C/c1cc[n+](C)c2ccccc12 | . | . | . | . | 5.1% | . | . | . | .
O=C1c2cccc3cccc(c23)C(=O)N1c1ccc(O)cc1 | ? | . | -1.1% | . | -2.7% | -0.5% | . | . | .
CC(=O)Nc1ccc(NC(=O)c2cc(-c3cc(C)c(C)cc3O)n[nH]2)cc1 | 10µM* | . | 0.3% | . | -0.2% | -3.8% | ? | 41.1µM* | -2.0%
Cn1nc(-c2ccc(Cl)cc2)nc2c(=O)n(C)c(=O)nc1-2 | ? | . | . | ? | -14.5% | . | 0.651µM* | 0.259µM* | 56.4%
COc1cc2c(NC3CCN(C)CC3)nc(N3CCCN(C)CC3)nc2cc1OCC1CCCCN1 (stereo not given) | . | . | . | . | 2.4% | . | . | . | .
CC(=O)Nc1nc(-c2ccc(Cl)cc2)nc(C)c1C(C)=O | 25.1µM* | 18.9% | -17.2% | -14.3% | -3.3% | -5.5% | ? | ? | ?
CCOC(=O)/C(=C\c1ccc([N+](=O)[O-])o1)NC(=O)c1ccccc1 | ? | -2.0% | -16.2% | -0.3% | ? | -9.4% | . | . | .
